Out of some 5,500 compounds screened, about 2,000 (36%) were called active. Inconclusive results (about 18%) are left out. Rule as the data show it: active = normalized growth mostly below about 0.91 (no sharp cut-off); inconclusive = no clear call, values can overlap the other calls; inactive = mostly above about 0.92. The list shows a part of the results.
Test: chemical genetic growth profiling, strain panel (AID 1159580);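 also: tested at 20 µM; growth read once vehicle control cultures reached saturation at 30 °C; 1 = growth at the plate median or of vehicle wells; lower values mean less growth of the strain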
Details: S. cerevisiae deletion strains, growth OD
[1] = locus YHR030C, strain SLT2, hits give low values
[2] = locus YHR079C, strain IRE1, hits give low values
[3] = locus YJL095W, strain BCK1, hits give low values
[4] = locus YJR066W, strain TOR1, hits give low values
[5] = locus YLR113W, strain HOG1, hits give low values
[6] = locus YNL183C, strain NPR1, hits give low values
[7] = locus YOR231W, strain MKK1, hits give low values
[8] = locus YPL256C, strain CLN2, hits give low values

Measured: normalized growth

OC1(c2ccc(Cl)c(C(F)(F)F)c2)CCN(CCCC(c2ccc(F)cc2)c2ccc(F)cc2)CC1
active: locus YAL021C, strain ccr4, hits give low values 0.0667 | locus YAL026C, strain drs2, hits give low values 0.0627 | locus YAL030W, strain snc1, hits give low values 0.0597 | locus YBL061C, strain skt5, hits give low values 0.0677 | locus YBR009C, strain hhf1, hits give low values 0.0608 | locus YBR023C, strain chs3, hits give low values 0.0682 | locus YBR171W, strain sec66, hits give low values 0.0917 | locus YBR231C, strain swc5, hits give low values 0.0658 | locus YBR279W, strain paf1, hits give low values 0.218 | locus YCL011C, strain gbp2, hits give low values 0.0588 | locus YCL016C, strain dcc1, hits give low values 0.0739 | locus YCL061C, strain MRC1, hits give low values 0.394 | locus YCL069W, strain vba3, hits give low values 0.101 | locus YCR088W, strain abp1, hits give low values 0.0838 | locus YDL005C, strain med2, hits give low values 0.0778 | locus YDL040C, strain nat1, hits give low values 0.109 | locus YDR001C, strain nth1, hits give low values 0.0892 | locus YDR069C, strain doa4, hits give low values 0.0704 | locus YDR137W, strain rgp1, hits give low values 0.111 | locus YDR159W, strain sac3, hits give low values 0.0866 | locus YDR195W, strain ref2 0.0989 | locus YDR297W, strain sur2, hits give low values 0.0586 | locus YDR334W, strain swr1, hits give low values 0.0861 | locus YDR335W, strain msn5, hits give low values 0.0657 | locus YDR392W, strain spt3, hits give low values 0.0888 | locus YEL003W, strain gim4, hits give low values 0.0558 | locus YEL037C, strain rad23, hits give low values 0.0879 | locus YEL061C, strain CIN8 (second series), hits give low values 0.0952 | locus YER015W, strain faa2, hits give low values 0.0667 | locus YER016W, strain bim1, hits give low values 0.0765 | locus YER111C, strain swi4, hits give low values 0.14 | locus YER155C, strain BEM2 (second series), hits give low values 0.468 | locus YFR010W, strain ubp6, hits give low values 0.0981 | locus YGL167C, strain pmr1, hits give low values 0.0793 | locus YGL173C, strain kem1, hits give low values 0.0739 | locus YGL227W, strain vid30, hits give low values 0.188 | locus YGL240W, strain doc1, hits give low values 0.317 | locus YGL253W, strain hxk2, hits give low values 0.0755 | locus YHR013C, strain ard1, hits give low values 0.148 | locus YHR027C, strain rpn1, hits give low values 0.067 | locus YHR142W, strain chs7, hits give low values 0.0949 | locus YJL092W, strain hpr5, hits give low values 0.105 | locus YJL095W, strain BCK1 (second series), hits give low values 0.0578 | locus YJL115W, strain asf1, hits give low values 0.485 | locus YJL129C, strain trk1, hits give low values 0.0811 | locus YJL154C, strain vps35, hits give low values 0.0686 | locus YJL164C, strain tpk1, hits give low values 0.0638 | locus YJL166W, strain qcr8, hits give low values 0.0607 | locus YKL160W, strain elf1, hits give low values 0.348 | locus YKR026C, strain gcn3, hits give low values 0.132 | locus YKR091W, strain srl3, hits give low values 0.0942 | locus YLL001W, strain dnm1, hits give low values 0.0836 | locus YLL026W, hits give low values 0.0586 | locus YLL041C, strain sdh2, hits give low values 0.0615 | locus YLR027C, strain aat2, hits give low values 0.0571 | locus YLR221C, strain rsa3, hits give low values 0.061 | locus YLR258W, strain gsy2, hits give low values 0.0676 | locus YLR262C, strain YPT6 (second series), hits give low values 0.0931 | locus YLR320W, strain mms22, hits give low values 0.141 | locus YLR342W, strain FKS1, hits give low values 0.0657 | locus YLR357W, strain rsc2, hits give low values 0.321 | locus YLR370C, strain arc18, hits give low values 0.0708 | locus YLR384C, strain iki3, hits give low values 0.127 | locus YML120C, strain ndi1, hits give low values 0.057 | locus YMR058W, strain fet3, hits give low values 0.0807 | locus YMR125W, strain sto1, hits give low values 0.164 | locus YMR129W, hits give low values 0.0603 | locus YMR205C, strain PFK2, hits give low values 0.0884 | locus YMR231W, strain pep5, hits give low values 0.0664 | locus YNL071W, strain lat1, hits give low values 0.0627 | locus YNL209W, strain ssb2, hits give low values 0.0684 | locus YNL248C, strain rpa49, hits give low values 0.196 | locus YNL322C, strain KRE1 (second series), hits give low values 0.479 | locus YNR049C, strain mso1, hits give low values 0.12 | locus YOR001W, strain rrp6, hits give low values 0.0677 | locus YOR070C, strain gyp1, hits give low values 0.0739 | locus YOR080W, strain dia2, hits give low values 0.196 | locus YOR083W, strain WHI5, hits give low values 0.0883 | locus YOR106W, strain vam3, hits give low values 0.0691 | locus YOR265W, strain rbl2, hits give low values 0.0702 | locus YOR270C, strain vph1, hits give low values 0.127 | locus YOR290C, strain snf2, hits give low values 0.104 | locus YPL051W, strain arl3, hits give low values 0.0821 | locus YPL078C, strain atp4, hits give low values 0.216 | locus YPL106C, strain sse1, hits give low values 0.0967 | locus YPL240C, strain hsp82, hits give low values 0.0596
inactive: [1] 0.952 | [2] 0.965 | [3] 0.972 | [4] 0.931 | [5] 0.946 | [6] 0.935 | [7] 0.981 | [8] 0.936

O=C(CCCN1CCC(O)(c2ccc(Br)cc2)CC1)c1ccc(F)cc1
inactive: [1] 0.959 | [2] 0.976 | [3] 0.962 | [4] 0.937 | [5] 1.02 | [6] 0.902 | [7] 0.981 | [8] 1.02

— PubChem BioAssay AID1159580 (chemical genetic matrix, 2015)
